# A selection: hits, their analogues and other compounds. The true share with any hit is near 8.7%.
# VACV Venus inh: qHTS for Stage-Specific Inhibitors of Vaccinia Orthopoxvirus: Venus Reporter Primary qHTS; Vaccinia virus Venus reporter expression, fluorescence; Potency, µM (titrated, usually from 36.5 µM), without a hit: at the top dose activity change, negative = inhibition, usual class: inhibitors; actives 0.46% (n = 330,000); calls by dose curve; tested in A549 cells; further: nearly all actives have a fitted effect of over 30% in size
# Pf growth 48h: Primary qHTS for delayed death inhibitors of the malarial parasite plastid, 48 hour incubation. P. falciparum luciferase growth in erythrocytes, 48 h. Potency, µM (doses to about 28.7 µM), for the others: at the top dose activity change, negative = inhibition, usual class: inhibitors. actives 5.9% (n = 310,000). AID 504832, 2011
#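 Read-out is firefly luciferase luminescence from an integrated reporter in P. falciparum, so falling signal marks reduced parasite growth. Infected erythrocytes were at 2% hematocrit and 0.1% parasitemia (final) in Albumax-supplemented RPMI 1640.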
# Vaccinia mCherry: qHTS for Stage-Specific Inhibitors of Vaccinia Orthopoxvirus: mCherry Reporter Primary qHTS; actives 0.63% (n = 310,000); Potency, µM (highest dose often 36.5 µM), inactives show at the highest dose activity change, negative = inhibition, usual class: inhibitors; Vaccinia virus mCherry reporter infection, fluorescence; calls by dose curve; tested in A549 cells; further: nearly all actives have a fitted effect of over 35% in size
# Pf growth 96h: Primary qHTS for delayed death inhibitors of the malarial parasite plastid, 96 hour incubation; P. falciparum luciferase reporter growth, 96 h; Potency, µM (series often up to 28.7 µM), for inactives: at the highest dose activity change, negative = inhibition, usual class: inhibitors; actives 6.9% (n = 320,000); AID 504834, 2011
#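 Compounds incubated with erythrocytes infected by luciferase-expressing P. falciparum (2% hematocrit, 0.05% parasitemia final) for 96 hours, 37 C in 5% CO2. Growth inhibition scored as decreased luciferase luminescence.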
# AMA1-RON2 inh: qHTS for Inhibitors of AMA1-RON; Towards Development of Antimalarial Drug Lead: Primary Screen; Potency, µM (series often up to 58.2 µM), for inactives: at the top dose activity change, negative = inhibition, hits mostly inhibitors; Plasmodium falciparum AMA1 (3D7) - RON2 peptide interaction; AlphaScreen AMA1-biotinylated RON2 peptide binding; actives 0.2% (n = 360,000);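 further: 0% = vehicle wells and -100% = peptide control; nearly all actives have a fitted effect of over 45% in size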
#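 AMA1 (3D7) with his tag at 25 nM final met compounds first, then biotinylated RON2 peptide at 25 nM; detection used donor plus acceptor beads, 10 µg/mL apiece, read by AlphaScreen after 30 min at room temperature.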
# An asterisk follows results filed as active; i = inactive; ? = inconclusive; nt = no result shown; ! = not active in a repeat; [ ] = another dose, or the depositor's remark. Unless noted, the call rests on the fitted dose curve; in most records, active means well fitted curve in the direction sought with a large enough effect; inconclusive means small, poorly fitted or top-dose-only effect, or another doubt; inactive means no such curve, though single readings can be large; an effect the other way counts as inactive or inconclusive. Unless noted, on the % scale 0 is the no-effect control and ±100 the full control effect; potency means the concentration at half of the fitted maximal effect.
SMILES,VACV Venus inh,Pf growth 48h,Vaccinia mCherry,Pf growth 96h,AMA1-RON2 inh
CC(C)(C)c1ccc(OCCn2c(CCNC(=O)C3CCCCC3)nc3ccccc32)cc1,?,nt,-23.2%,nt,nt
CCOC(=O)c1c(C)oc2nc(C)nc(N3CCN(c4ccccc4F)CC3)c12,-27.7%,nt,-6.0%,nt,nt
COc1ccc(CCCC(=O)NC2CCCCC2)cc1,nt,22.4%,nt,65.8%,-3.8%
COc1cccc(N2CC(C(=O)Nc3nnc(SCCC4OCCO4)s3)CC2=O)c1 (stereo not given),-7.5%,-21.3%,i,9.28µM*,7.5%
CC(=O)Nc1ccc(NC(=O)c2cc(-c3cc(C)c(C)cc3O)n[nH]2)cc1,3.7%,1.04µM*,8.2%,?,26.1%
CC1Oc2ccccc2N(Cc2ccccc2F)C1=O (stereo not given),nt,-0.5%,nt,?,nt
COc1cccc(NC(=O)CSC2=Nc3ccccc3C3=NC(CC(=O)NCc4ccc5c(c4)OCO5)C(=O)N23)c1 (stereo not given),-9.7%,nt,-11.7%,nt,nt
O=[N+]([O-])c1cc(Cl)c(O)c2ncccc12,?,-6.3%,?,10.4%,-83.8%
Cn1c2c(c3cnc4cc(Cl)ccc4c31)CNCC2,3.1%,nt,50.2%,nt,nt
Cc1ccccc1C(=O)OCc1cc(=O)n2nc(C3CCCCC3)sc2n1,-6.5%,nt,-6.6%,nt,nt
COc1ccc(/C=C2\SC(=N)N(c3nccs3)C2=O)cc1OC,-9.1%,?,-15.3%,?,110.9%
Cc1cc(SCC(=O)N/N=C/c2ccc(O)c(O)c2O)c(C)cc1Br,?,13.1µM*,12.6µM*,nt,27.8%
NC(=O)CCCCC(=O)OCCCc1cccs1,nt,-5.8%,nt,4.65µM*,-15.9%
Cc1c(CNCCc2ccc(S(N)(=O)=O)cc2)c(C(=O)O)c(C)n1Cc1ccc(Cl)cc1,1.2%,nt,-11.8%,nt,nt
Nc1ccc(C(=O)c2cccs2)cn1,-10.8%,49.5%,i,46.0%,15.5%
O=C(Cn1c(O)c(/C=C2\C=Nc3ccc(Br)cc32)sc1=O)N1CCCC1,nt,nt,nt,11.7µM*,-9.9%
CN(CC(=O)NC(=O)NCc1ccccc1)Cc1cccc(Cl)c1Cl,?,2.0%,14.1µM*,36.6%,-7.0%
CC(C)(C)OC(=O)[C@H]1[C@H](c2ccc([N+](=O)[O-])cc2)C2(C(=O)c3ccccc3C2=O)C2c3ccccc3C=NN21 (stereo not given in full),-10.8%,13.1µM*,-1.5%,1.85µM*,-18.6%
COc1cccc(NC(=O)C(Cc2ccccc2)N2Cc3ccccc3C2=O)c1 (stereo not given),-8.9%,nt,i,nt,nt
CSc1ccc(CN(C)C(=O)CNC(=O)c2ccc3c(c2)OCO3)cc1,-0.6%,4.15µM*,-14.3%,8.28µM*,-6.1%
Cc1ccc(C)c2[nH]c(=O)c(CN(Cc3ccco3)C(=O)Nc3ccccc3)cc12,-4.9%,11.7µM*,-9.5%[1.46 µM],?,-22.9%
C#CCOCCOCCOCCNc1nc(N2CCN(C(=O)[C@H](Cc3ccc(O)cc3)n3cc([C@@H](N)CC(C)C)nn3)CC2)nc(N2CCN(C(=O)[C@H](Cc3cc4ccccc4[nH]3)n3cc([C@@H](N)CC(C)C)nn3)CC2)n1,-10.0%,?,i,-98.4%,-17.3%
CCOc1ccc(CNC(=O)c2cc3oc4ccccc4c3n2C)cc1,7.3%,12.2%,10µM*!,nt,2.5%
N#CC1=C(N)Oc2ccc3ccccc3c2C1c1cccnc1 (stereo not given),nt,-21.9%,nt,0.0%,-4.4%
O=C(CSc1nc2ccc(Cl)cc2[nH]1)c1ccc2c(c1)OCO2,-5.0%,11.7µM*,i,13.1µM*,?
SMILES,VACV Venus inh,Pf growth 48h,Vaccinia mCherry,Pf growth 96h,AMA1-RON2 inh
CC[C@@]12C(=O)N(c3cccc(F)c3)C(=O)N1[C@H](c1cccc(C)c1)[C@@H]1C(=O)N(Cc3ccccc3)C(=O)[C@@H]12,-20.7%,?,-29.2%,?,-7.1%
O=C(CCS(=O)(=O)c1ccccc1)Nc1nc(-c2ccc(F)cc2)cs1,?,-13.2%,12.6µM*,-5.1%,3.0%
CCOC(=O)N1CCN(c2nc3ccccn3c(=O)c2C=O)CC1,nt,0.294µM*,nt,0.828µM*,-9.7%
Cc1ccc(C)n1-c1ccc(C(=O)NC2CCN(Cc3ccccc3)CC2)cc1,-25.4%,?,-13.8%,11.7µM*,-5.2%
CCOC(=O)CSc1nc2sc3c(c2c(=O)n1-c1ccc(OC)cc1)CCN(C)C3,nt,1.85µM*,nt,1.47µM*,-6.2%
CC(=O)Nc1ccc(S(=O)(=O)N2CCOCC2)cc1,nt,0.4%,nt,2.94µM*,-4.2%
CN(Cc1ccccc1)C(=O)c1ccc(NC(=O)Cc2cccc(NC(=O)C3CCCN(C(=O)C4CCCCC4)C3)c2)cc1 (stereo not given),?,?,-19.7%,?,7.5%
CCOC(=O)c1c(C)nc2ccccn12,nt,26.0%,nt,nt,3.6%
CCOC(=O)c1c(-c2ccccc2)csc1NC(=O)c1cc(-c2ccc(Cl)cc2)on1,5.5%,nt,-3.0%,nt,nt
O=C(CSCc1cc(=O)c2cc(F)ccc2[nH]1)Nc1ccccc1Cl,5.3%,nt,6.3%,nt,nt
COc1ccc(N2CCN(C(c3cc4cc(C)ccc4[nH]c3=O)c3nnnn3Cc3ccccc3)CC2)cc1 (stereo not given),nt,nt,nt,3.7µM*,-14.1%
C#CCOCCOCCOCCNc1nc(N2CCOCC2)nc(N2CCN(C(=O)[C@H](Cc3ccc(O)cc3)n3cc([C@@H](N)C(C)CC)nn3)CC2)n1 (stereo not given in full),-14.4%,?,i,9.28µM*,0.0%
O=C(Nc1nnc(SCC(=O)N2CCOCC2)s1)C1CC(=O)N(c2ccccc2)C1 (stereo not given),-8.5%,-5.0%,i,?,8.2%
O=C(c1ccc(N2CCC(NCCCn3ncc4ccccc43)CC2)cc1)N1CCOCC1,-1.7%,nt,-10.5%,nt,nt
Cc1cc(=O)[nH]c(SCC(=O)Nc2cccc(C(F)(F)F)c2)n1,-19.5%,10.8%,nt,nt,6.3%
CCCCc1nc2cc(C(=O)N(C)C(C)c3ccccn3)ccc2o1 (stereo not given),nt,-3.0%,nt,22.1%,0.0%
O=C(CCCCCn1c(=S)[nH]c2cc3c(cc2c1=O)OCO3)N1CCN(Cc2ccccc2)CC1,nt,11.7µM*,nt,-1.1%,73.3%
CC(C)n1cnc2c(N(C)c3ccccc3)nc(N(CCN(C)C)Cc3ccccc3)nc21,12.6µM*,4.65µM*,?,0.928µM*,?
CC(=O)c1ccccc1-c1ccc2c(c1)CC(CNC(=O)Cc1c[nH]c3ccccc13)O2 (stereo not given),-7.7%,nt,-19.7%,nt,nt
C#CCOCCOCCOCCNc1nc(N2CCN(C(=O)[C@H](Cc3ccc(O)cc3)n3cc([C@@H](N)C(C)CC)nn3)CC2)nc(N2CCN(C(=O)[C@H](Cc3cc4ccccc4[nH]3)n3cc([C@@H](N)Cc4ccc(O)cc4)nn3)CC2)n1 (stereo not given in full),nt,10.4µM*,nt,?,nt
O=C(O)C1CCN(Cc2ccccn2)CC1,-0.1%,-7.1%,i,15.3%,12.3%
Cn1cccc1/C=N/NC(=O)c1sc2cc(Cl)ccc2c1Cl,nt,6.5%,nt,2.33µM*,nt
COc1cc(C2C(C#N)=C(N)N(Nc3ccccc3)C3=C2C(=O)CC(C)(C)C3)ccc1OCc1ccccc1 (stereo not given),?,4.15µM*,?,2.94µM*,-14.6%
COC(=O)C1=CN(c2ccc(OC)cc2)C=C(C(=O)OC)C1c1cccc(F)c1,nt,?,nt,-6.2%,51.0%
COc1ccc2[nH]c(=O)c(C(c3nnnn3C3CCCC3)N3CCN(Cc4ccc5c(c4)OCO5)CC3)cc2c1 (stereo not given),nt,11.7µM*,nt,?,-4.9%
Cc1ccc(-c2cc(C(F)(F)F)nc(SCC(=O)c3cccc([N+](=O)[O-])c3)n2)cc1,12.8%,?,1.8%,13.1µM*,-8.7%
